{
  "source": "ChEMBL document CHEMBL5606460",
  "about": "“ASAP - DENV-2 NS2B-NS3 protease fluorescence single point” (2024)",
  "molecular_target": "Genome polyprotein (dengue virus type 2) (UniProt P29990)",
  "key": {"[1]": {"details": "Thailand/16681/1984, Concentration 25.0 uM, Number of replicates 1.0"}},
  "note": "The campaign covered roughly 2,000 compounds. About 110 (5.5%) showed an effect of 50% or more. The list comes from a sample in which strong results are over-represented; it also holds similar structures and randomly drawn compounds.",
  "data": [
    {"smiles": "CC(C)(CO)NC(=O)c1cc(Cl)cc(NS(=O)(=O)c2ccccc2)c1", "values": [
      {"measurement": "inhibition", "setting": "Thailand/16681/1984, Concentration 49.5 uM, Number of replicates 2.0, Standard deviation 0.43077113751226487 %", "result": -5.72, "unit": "%"},
      {"measurement": "inhibition", "setting": "Thailand/16681/1984, Concentration 99.01 uM, Number of replicates 2.0, Standard deviation 0.028975789763845603 %", "result": -4.57, "unit": "%"},
      {"measurement": "inhibition", "setting": "Thailand/16681/1984, Concentration 198.0 uM, Number of replicates 2.0, Standard deviation 1.4999717780869397 %", "result": -2.99, "unit": "%"}
    ]},
    {"smiles": "O=Cc1ccc(N2CCC(C(=O)NCc3cc(C(F)(F)F)ccc3C(F)(F)F)CC2)cc1", "values": [
      {"measurement": "inhibition", "setting": "[1]", "result": 1.04, "unit": "%"}
    ]},
    {"smiles": "Cn1cnc2[nH]c(C(=O)N3CC[C@H](c4c[nH]c5ccccc45)C3)cc21", "values": [
      {"measurement": "inhibition", "setting": "Thailand/16681/1984, Concentration 49.5 uM, Number of replicates 2.0, Standard deviation 2.003876801484884 %", "result": -2.49, "unit": "%"},
      {"measurement": "inhibition", "setting": "Thailand/16681/1984, Concentration 99.01 uM, Number of replicates 2.0, Standard deviation 1.2772748269322285 %", "result": -1.94, "unit": "%"},
      {"measurement": "inhibition", "setting": "Thailand/16681/1984, Concentration 198.0 uM, Number of replicates 2.0, Standard deviation 1.685869304282425 %", "result": -0.105, "unit": "%"}
    ]},
    {"smiles": "O=Cc1ccc(N2CCC(C(=O)Nc3ccc(Cl)c(Cl)c3)CC2)cc1", "values": [
      {"measurement": "inhibition", "setting": "[1]", "result": 11.8, "unit": "%"}
    ]},
    {"smiles": "O=Cc1ccc(N2CCC(C(=O)Nc3cc(Cl)c(O)c(Cl)c3)CC2)cc1", "values": [
      {"measurement": "inhibition", "setting": "[1]", "result": 100, "unit": "%"}
    ]},
    {"smiles": "O=Cc1ccc(N2CCC(C(=O)Nc3cc(Cl)ccc3Br)CC2)cc1", "values": [
      {"measurement": "inhibition", "setting": "[1]", "result": 13.8, "unit": "%"}
    ]},
    {"smiles": "O=Cc1ccc(N2CCC(C(=O)Nc3cc(Cl)c(F)c(Cl)c3)CC2)cc1", "values": [
      {"measurement": "inhibition", "setting": "[1]", "result": 13.1, "unit": "%"}
    ]},
    {"smiles": "O=Cc1ccc(N2CCC(C(=O)Nc3cc(Cl)cc([N+](=O)[O-])c3O)CC2)cc1", "values": [
      {"measurement": "inhibition", "setting": "[1]", "result": 90.5, "unit": "%"}
    ]},
    {"smiles": "O=Cc1ccc(N2CCC(C(=O)Nc3c(Cl)cc(Cl)cc3Br)CC2)cc1", "values": [
      {"measurement": "inhibition", "setting": "[1]", "result": 13.4, "unit": "%"}
    ]},
    {"smiles": "O=Cc1ccc(N2CCC(C(=O)Nc3ccc(O)cc3[N+](=O)[O-])CC2)cc1", "values": [
      {"measurement": "inhibition", "setting": "[1]", "result": 24.5, "unit": "%"}
    ]},
    {"smiles": "O=Cc1ccc(N2CCC(C(=O)Nc3cc(Cl)cc(Cl)c3O)CC2)cc1", "values": [
      {"measurement": "inhibition", "setting": "[1]", "result": 98.2, "unit": "%"}
    ]},
    {"smiles": "O=Cc1ccc(N2CCC(C(=O)Nc3ccc([N+](=O)[O-])cc3Cl)CC2)cc1", "values": [
      {"measurement": "inhibition", "setting": "[1]", "result": 23.5, "unit": "%"}
    ]},
    {"smiles": "c1cnc2c(C3CCN(Cc4cnn5ccccc45)CC3)c[nH]c2c1", "values": [
      {"measurement": "inhibition", "setting": "Thailand/16681/1984, Concentration 49.5 uM, Number of replicates 2.0, Standard deviation 1.316281988110152 %", "result": -4.72, "unit": "%"},
      {"measurement": "inhibition", "setting": "Thailand/16681/1984, Concentration 99.01 uM, Number of replicates 2.0, Standard deviation 2.2605015442223797 %", "result": -3.44, "unit": "%"},
      {"measurement": "inhibition", "setting": "Thailand/16681/1984, Concentration 198.0 uM, Number of replicates 2.0, Standard deviation 0.9691516929362414 %", "result": -2.08, "unit": "%"}
    ]},
    {"smiles": "O=Cc1ccc(N2CCC(C(=O)N3CCN(C(=O)Cc4ccccc4)CC3)CC2)cc1", "values": [
      {"measurement": "inhibition", "setting": "[1]", "result": 12.3, "unit": "%"}
    ]},
    {"smiles": "CN(C)C1(CNC(=O)C2CCN(c3ccc(C=O)cc3)CC2)CCOCC1", "values": [
      {"measurement": "inhibition", "setting": "[1]", "result": 12.1, "unit": "%"}
    ]},
    {"smiles": "NCc1ncc(C(=O)Nc2ccccc2N2CCC(CO)CC2)c(C(F)(F)F)n1", "values": [
      {"measurement": "inhibition", "setting": "Thailand/16681/1984, Concentration 49.5 uM, Number of replicates 2.0, Standard deviation 1.1543273279104322 %", "result": 2.58, "unit": "%"},
      {"measurement": "inhibition", "setting": "Thailand/16681/1984, Concentration 99.01 uM, Number of replicates 2.0, Standard deviation 0.2964400275887672 %", "result": 4.99, "unit": "%"},
      {"measurement": "inhibition", "setting": "Thailand/16681/1984, Concentration 198.0 uM, Number of replicates 2.0, Standard deviation 0.14686490832106133 %", "result": 6.91, "unit": "%"}
    ]},
    {"smiles": "NCc1cccc(NC(=O)[C@H]2CN(C(=O)OCc3ccccc3)CC23CCOCC3)c1", "values": [
      {"measurement": "inhibition", "setting": "Thailand/16681/1984, Concentration 49.5 uM, Number of replicates 2.0, Standard deviation 3.4820905640560142 %", "result": -2.83, "unit": "%"},
      {"measurement": "inhibition", "setting": "Thailand/16681/1984, Concentration 99.01 uM, Number of replicates 2.0, Standard deviation 3.010767204046265 %", "result": -1.08, "unit": "%"},
      {"measurement": "inhibition", "setting": "Thailand/16681/1984, Concentration 198.0 uM, Number of replicates 2.0, Standard deviation 2.6769829613344203 %", "result": -0.776, "unit": "%"}
    ]},
    {"smiles": "O=Cc1ccc(N2CCC(C(=O)Nc3ccc(OC(F)(F)F)cc3Cl)CC2)cc1", "values": [
      {"measurement": "inhibition", "setting": "[1]", "result": 13.6, "unit": "%"}
    ]},
    {"smiles": "COc1cc(COc2cncnc2)nc(N2CCNCC2)n1", "values": [
      {"measurement": "inhibition", "setting": "Thailand/16681/1984, Concentration 49.5 uM, Number of replicates 2.0, Standard deviation 3.306986633712837 %", "result": -2.35, "unit": "%"},
      {"measurement": "inhibition", "setting": "Thailand/16681/1984, Concentration 99.01 uM, Number of replicates 2.0, Standard deviation 2.7720530174645646 %", "result": -0.505, "unit": "%"},
      {"measurement": "inhibition", "setting": "Thailand/16681/1984, Concentration 198.0 uM, Number of replicates 2.0, Standard deviation 2.4477408574870583 %", "result": 0.524, "unit": "%"}
    ]},
    {"smiles": "O=C(NCc1cocn1)c1cc(Cl)ccc1NS(=O)(=O)c1ccc(Oc2ccccc2Cl)cc1", "values": [
      {"measurement": "inhibition", "setting": "Thailand/16681/1984, Concentration 49.5 uM, Number of replicates 2.0, Standard deviation 0.2927162692291327 %", "result": 78.5, "unit": "%"},
      {"measurement": "inhibition", "setting": "Thailand/16681/1984, Concentration 99.01 uM, Number of replicates 2.0, Standard deviation 0.11144031356026086 %", "result": 70.2, "unit": "%"},
      {"measurement": "inhibition", "setting": "Thailand/16681/1984, Concentration 198.0 uM, Number of replicates 2.0, Standard deviation 0.4940824474713894 %", "result": 60.8, "unit": "%"}
    ]},
    {"smiles": "Cc1ccc(CNC(=O)c2cc(Cl)ccc2NS(=O)(=O)c2ccc(Oc3ccccc3Cl)cc2)s1", "values": [
      {"measurement": "inhibition", "setting": "Thailand/16681/1984, Concentration 49.5 uM, Number of replicates 2.0, Standard deviation 0.032039697063193553 %", "result": 83.2, "unit": "%"},
      {"measurement": "inhibition", "setting": "Thailand/16681/1984, Concentration 99.01 uM, Number of replicates 2.0, Standard deviation 0.20602188771616411 %", "result": 78.6, "unit": "%"},
      {"measurement": "inhibition", "setting": "Thailand/16681/1984, Concentration 198.0 uM, Number of replicates 2.0, Standard deviation 0.539307027447943 %", "result": 69.5, "unit": "%"}
    ]},
    {"smiles": "O=C(NCc1c[nH]nn1)c1cc(Cl)ccc1NS(=O)(=O)c1ccc(Oc2ccccc2Cl)cc1", "values": [
      {"measurement": "inhibition", "setting": "Thailand/16681/1984, Concentration 49.5 uM, Number of replicates 2.0, Standard deviation 0.023138282657692737 %", "result": 75.2, "unit": "%"},
      {"measurement": "inhibition", "setting": "Thailand/16681/1984, Concentration 99.01 uM, Number of replicates 2.0, Standard deviation 0.008898717007196123 %", "result": 63.2, "unit": "%"},
      {"measurement": "inhibition", "setting": "Thailand/16681/1984, Concentration 198.0 uM, Number of replicates 2.0, Standard deviation 0.06140627240643217 %", "result": 36.5, "unit": "%"}
    ]},
    {"smiles": "COc1cccc(Cn2cc(C3CCNCC3)c(C)n2)n1", "values": [
      {"measurement": "inhibition", "setting": "Thailand/16681/1984, Concentration 49.5 uM, Number of replicates 2.0, Standard deviation 0.5897033629115713 %", "result": -3.33, "unit": "%"},
      {"measurement": "inhibition", "setting": "Thailand/16681/1984, Concentration 99.01 uM, Number of replicates 2.0, Standard deviation 0.7206939136220955 %", "result": -3.64, "unit": "%"},
      {"measurement": "inhibition", "setting": "Thailand/16681/1984, Concentration 198.0 uM, Number of replicates 2.0, Standard deviation 2.0772079346215944 %", "result": -3.79, "unit": "%"}
    ]},
    {"smiles": "CCCCCC(=O)N[C@H](C(=O)N1CCC[C@@H](N)C1)c1ccc(OCc2ccccc2)cc1", "values": [
      {"measurement": "inhibition", "setting": "Thailand/16681/1984, Concentration 49.5 uM, Number of replicates 2.0, Standard deviation 1.275572557867722 %", "result": -0.123, "unit": "%"},
      {"measurement": "inhibition", "setting": "Thailand/16681/1984, Concentration 99.01 uM, Number of replicates 2.0, Standard deviation 1.3300520589416613 %", "result": 0.674, "unit": "%"},
      {"measurement": "inhibition", "setting": "Thailand/16681/1984, Concentration 198.0 uM, Number of replicates 2.0, Standard deviation 1.6287502093065211 %", "result": 2.04, "unit": "%"}
    ]}
  ]
}
